The source of these data is PubChem BioAssay (NCI).

The panel holds about 83,000 compounds, 20% with a hit somewhere; the sample as a whole holds those more often.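 Single-dose data. Exposure time 48 hours. Values below 10 considered active.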 Unmarked numbers belong to inactive results. Active and inactive are the calls of the source.

The first experiment concerns CAKI-1 renal. Nature of the experiment: NCI-60 one-dose screen, 48 h (100 = growth as untreated, 0 = no growth, -100 = all killed). As to conditions: 10 µM unless noted.
Take `COCCCNc1nc(NC(=O)c2cc(Br)cc(C(F)(F)F)c2)cc(-c2cccnc2)n1`: the growth is 81.4%. As for `O=C(NCCCNC(=O)OCc1ccc2cccc(O)c2n1)OCc1ccc2cccc(O)c2n1`, the growth is 21%. Still for that read-out and setting: under `COc1cccc(-c2[nH]c(=S)ncc2C(=O)c2ccccc2)c1` stands 58.9%. Same read-out and setting: for `CCN(CCO)CCC(=O)c1ccc([N+](=O)[O-])cc1` the value was 102%; for `Cc1ccc(N)c(O)c1`, 94.8%. As to `CC(C)C1=NOC(=O)C1=Cc1cn(-c2ccccc2)nc1-c1ccc(Br)cc1`, the growth was 62.9%.

In the case of `Cc1cc[n+](CCCCCCCCCC[n+]2ccc(C)cc2)cc1`, the growth was 96.6%. On the same count and under the same terms, under `C[C@@H](NC(=O)[C@@H](CC(=O)N1CCC(N2CCCCC2)CC1)N1C(=O)[C@@H](N2C(=O)OC[C@@H]2c2ccccc2)[C@H]1/C=C/c1cccc(Cl)c1)c1ccccc1` stands 69.7%. On the same count and under the same terms, for `C/C=C/C1OC23CCCCC2C(C#N)(C(=N)O3)C1(C#N)C#N` (centres undefined) the value was 81.2%. Still for that read-out and setting: under `CCCOc1ccc(-c2nc(-c3ccc(N)cc3)cs2)cc1` stands 79.3%; under `Cc1ccccc1OC(=O)c1cccc(Cl)c1`, 109%. As for `CC(C)c1ccc(C(=O)Nc2nc3ccc(O)cc3s2)cc1`, the growth was -5.74% (active). Still for that read-out and setting: under `COc1cc(-c2nc(SCCC(C)C)nc(Nc3ccc(S(N)(=O)=O)cc3)c2C#N)cc(OC)c1OC` stands 17.1%. Still for that read-out and setting: under `O=C(CSc1nc2ccc([N+](=O)[O-])cc2[nH]1)Nc1cccc(Cl)c1` stands 17.6%. On the same count and under the same terms, under `COc1ccc2nc3cc(Cl)ccc3c(Nc3ccc(O)cc3)c2c1` stands 71.5%; under `O=C(OCc1ccc2c(Cl)cc(Cl)c(O)c2n1)N1CCN(C(=O)c2cc3cc(F)ccc3[nH]2)CC1`, 14.8%. Turning to `COc1ccc(C(C(=O)O)c2ccc(OC)cc2)cc1`, the growth was 112%. Same read-out and setting: under `O=C1COCCN1c1ccc(NCc2cn(Cc3ccc(F)cc3)c3ccccc23)cc1` stands -37.8% (active); under `O=C(Nc1cc(-c2cccnc2)nc(NCCCN2CCOCC2)n1)c1cc(Br)cc(C(F)(F)F)c1`, 61.8%; under `CS(=O)(=O)c1cccnn1`, 73.6%.

As for `C[C@]12CCc3c(ccc4cc(O)ccc34)[C@@H]1CC[C@H]2O`, the growth was 87.8%. Consider `CN(Cc1cccc(C(F)(F)F)c1)C(=O)[C@@H](CC(=O)N1CCC(N2CCCCC2)CC1)N1C(=O)[C@@H](N2C(=O)OC[C@@H]2c2ccccc2)[C@H]1/C=C/c1ccccc1`, for which the growth is 91.9%.

The subject of the next experiment is A498 renal. Described as above. Conditions: 10 µM unless noted.
Consider `O=C(CCCCCCSc1nc(-c2ccc(Cl)cc2)cc(-c2ccc(Cl)cc2)n1)NO`, for which the growth was 81.8%. In the case of `O=C1CC(C(F)(F)F)Cc2nc3ccc(Br)cc3cc21` (centres undefined), the growth is 49.7%. The same measure, in the same setting: under `COc1ccc(C2NC(=O)C(C#N)c3c2sc2c(F)cccc32)cc1` (centres undefined) stands 32.2%; under `CCCCCn1sc(=O)n(Cc2ccc(CNC(=O)OCc3ccc4cccc(O)c4n3)cc2)c1=O`, 4.89% (active); under `O=[N+]([O-])c1cccc(N=NNc2cccc([N+](=O)[O-])c2)c1`, -2.16% (active). The same measure, in the same setting: under `CCN(CC)CCCOc1ccc2c(c1)O/C(=C\c1cccc(OC)c1)C2=O` stands 72.6%; under `O=C(OCc1ccc2c(Cl)cc(Cl)c(O)c2n1)N1CCNCC1`, 24.3%. Same read-out and setting: under `C=CCCCCOc1ccccc1-c1cnc(OCCCCC=C)n1C` stands 51.1%; under `CSc1nc(=S)c2nc(SC)n(-c3ccccc3)c2[nH]1`, 86.6%.

For `CC1Cc2c(Cl)ncnc2N(C)c2ccc(O)cc21` (centres undefined), the growth is 94.1%. Turning to `Nc1nc(Nc2ccccc2)c2ncn(Cc3ccc4c(c3)OCO4)c2n1`, the growth is 39.8%. Still for that read-out and setting: under `COc1ccc(-c2cc(-c3ccc(Cl)cc3)nc(SCCCCCCC(=O)NO)n2)cc1` stands 52%; under `COc1ccc(C(=O)CSc2nccc(Nc3ccc(C(=O)O)cc3)n2)cc1`, 106%.

On to `CC1(C)OC2[C@@H](CNC(=O)NC(=O)NC(=O)CI)O[C@@H](n3cnc4c(NC(=O)Nc5ccccc5)ncnc43)[C@H]2O1` (some centres undefined), for which the growth is 99.4%. Same read-out and setting: under `Cn1cc(-c2noc(-c3cn(C)c4ncc(F)cc34)n2)c2cc(Cl)ccc21` stands 69.2%; under `COCCCNc1nc(NC(=O)c2cc(Br)cc(C(F)(F)F)c2)cc(-c2cccnc2)n1`, 76.2%. As for `O=C(NCCCNC(=O)OCc1ccc2cccc(O)c2n1)OCc1ccc2cccc(O)c2n1`, the growth is 60.9%. The same measure, in the same setting: under `COc1cccc(-c2[nH]c(=S)ncc2C(=O)c2ccccc2)c1` stands 75%.

For `CCN(CCO)CCC(=O)c1ccc([N+](=O)[O-])cc1`, the growth is 87%. The same measure, in the same setting: for `Cc1ccc(N)c(O)c1` the value was 50.7%; for `CC(C)C1=NOC(=O)C1=Cc1cn(-c2ccccc2)nc1-c1ccc(Br)cc1`, 57%. Same read-out and setting: under `Cc1cc[n+](CCCCCCCCCC[n+]2ccc(C)cc2)cc1` stands 85%; under `C[C@@H](NC(=O)[C@@H](CC(=O)N1CCC(N2CCCCC2)CC1)N1C(=O)[C@@H](N2C(=O)OC[C@@H]2c2ccccc2)[C@H]1/C=C/c1cccc(Cl)c1)c1ccccc1`, 84.6%. On the same count and under the same terms, for `C/C=C/C1OC23CCCCC2C(C#N)(C(=N)O3)C1(C#N)C#N` (centres undefined) the value was 118%; for `CCCOc1ccc(-c2nc(-c3ccc(N)cc3)cs2)cc1`, 215%. Take `Cc1ccccc1OC(=O)c1cccc(Cl)c1`: the growth was 90.5%.

Regarding `CC(C)c1ccc(C(=O)Nc2nc3ccc(O)cc3s2)cc1`, the growth was 38%. On the same count and under the same terms, for `COc1cc(-c2nc(SCCC(C)C)nc(Nc3ccc(S(N)(=O)=O)cc3)c2C#N)cc(OC)c1OC` the value was 43.5%; for `O=C(CSc1nc2ccc([N+](=O)[O-])cc2[nH]1)Nc1cccc(Cl)c1`, 5.48% (active). With `COc1ccc2nc3cc(Cl)ccc3c(Nc3ccc(O)cc3)c2c1`, the growth is 57.2%.

Turning to `O=C(OCc1ccc2c(Cl)cc(Cl)c(O)c2n1)N1CCN(C(=O)c2cc3cc(F)ccc3[nH]2)CC1`, the growth is -13.1% (active). Same read-out and setting: for `COc1ccc(C(C(=O)O)c2ccc(OC)cc2)cc1` the value was 86.7%; for `O=C1COCCN1c1ccc(NCc2cn(Cc3ccc(F)cc3)c3ccccc23)cc1`, -91.7% (active).

Regarding `O=C(Nc1cc(-c2cccnc2)nc(NCCCN2CCOCC2)n1)c1cc(Br)cc(C(F)(F)F)c1`, the growth was 53.7%. The same measure, in the same setting: for `CS(=O)(=O)c1cccnn1` the value was 66.7%; for `C[C@]12CCc3c(ccc4cc(O)ccc34)[C@@H]1CC[C@H]2O`, 85%.

As to `CN(Cc1cccc(C(F)(F)F)c1)C(=O)[C@@H](CC(=O)N1CCC(N2CCCCC2)CC1)N1C(=O)[C@@H](N2C(=O)OC[C@@H]2c2ccccc2)[C@H]1/C=C/c1ccccc1`, the growth is 63%.
